Test [1] is described as follows: qHTS assay to identify small molecule agonists of the hypoxia (HIF-1) signaling pathway - cell viability counter screen (AID 1224844; calls by dose curve; further: nearly all actives have a fitted effect of over 50% in size; further: potency means the concentration at half of the fitted maximal effect). The essentials: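 Multiplexed with the HRE beta-lactamase assay, this viability read used CellTiter-Glo luminescence (30 min, RT) on HRE-bla ME-180 cells treated 17 hrs with compounds in 0.5% dialyzed FBS medium.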
In general terms: Quantitative high-throughput screening tests each substance at several concentrations.

Test [2] in a line: qHTS assay to identify small molecule agonists of H2AX (AID 1224845; active means well fitted activation curve with a large enough effect in the signal ratio in the repeat runs, not every such curve was filed as active; the % refers to the signal ratio). An outline of the steps:
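Phospho-H2AX Ser139 measured by HTRF (ex 320 nm; em 665 and 620 nm) after 24 hr antibody incubation. Compounds, 15 concentrations, 0.76% DMSO, were applied to CHO-K1 cells for 3hr at 37C before lysis.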

Test [3] is described as follows: qHTS assay to identify small molecule agonists of H2AX - cell viability counter screen (AID 1224847; calls by dose curve; further: nearly all actives have a fitted effect of over 30% in size; further: potency means the concentration at half of the fitted maximal effect). An outline of the steps:
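Read-out: CellTiter-Glo luminescence, 30 min RT. Cells: wild-type CHO-K1, 1000/well, 10% FBS, plated overnight at 37C. Treatment: 15 concentrations, 3 hr, 37C, 0.76% DMSO.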

A short description of test [4]: qHTS assay to identify small molecule antagonists of the estrogen related receptor (ERR) signaling pathway from Tox21 library (AID 1224848). Further: nearly all actives have a fitted effect of over 50% in size. Further: potency means the concentration at half of the fitted maximal effect. An outline of the steps: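 Antagonist-mode screen of the Tox21 10K library in an NTP-provided ERR reporter cell line; 18 h compound exposure at 37 C, luminescence measured with ONE-Glo.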
A short description of test [5]: qHTS assay to identify small molecule agonists of the estrogen related receptor (ERR) signaling pathway from Tox21 library (AID 1224849; calls by dose curve; further: nearly all actives have a fitted effect of over 15% in size). The conditions noted are these: ERR reporter cell line, ONE-Glo luciferase, 18 h. The essentials:
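Six hours post-seeding at 37 C/5% CO2, ERR cells receive DMSO-solubilised compounds; after 18 h at 37 C, ONE-Glo reagent is applied and luminescence recorded.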

Test [6] can be described thus: qHTS RealTime-Glo MT Cell Viability Assay in HepG2 cells - 24 hour (AID 1224867). Further: nearly all actives have a fitted effect of over 50% in size. Further: potency means the concentration at half of the fitted maximal effect. The essentials: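 HepG2 cells (600/well) were dispensed with RealTime-Glo reagents, incubated 5 h at 37 °C, then treated with compounds in DMSO for up to 40 h. Nonlytic NanoLuc luminescence reflecting viable cells was read at each stated time point.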
Test [7] is described as follows: qHTS RealTime-Glo MT Cell Viability Assay in HEK293 cells - 32 hour (AID 1224868). Further: nearly all actives have a fitted effect of over 50% in size. Further: potency means the concentration at half of the fitted maximal effect. The essentials:
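HEK293 cells seeded with NanoLuc/prosubstrate reagent, rested 5 h at 37 C, then dosed and kept at 37 C up to 40 h. Nonlytic real-time luminescence from viable cells read at 0, 8, 16, 24, 32 and 40 h.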

Test [8] is described as follows: A CellTox Green Cytotoxicity Assay to monitor cytotoxicity in HEK293 cells - 0 hour (AID 1224869). Further: nearly all actives have a fitted effect of over 50% in size. An outline of the steps:
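Seeding of HEK293 cells together with cytotoxicity dye preceded a 5 h incubation at 37 C/5% CO2. Test compounds in DMSO were then added and fluorescence monitored across 40 h.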

Test [9] in a line: qHTS RealTime-Glo MT Cell Viability Assay in HepG2 cells - 40 hour (AID 1224870). Further: nearly all actives have a fitted effect of over 50% in size. Further: potency means the concentration at half of the fitted maximal effect. An outline of the steps:
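Real-time viability: cells seeded at 600 per well together with NanoLuc and cell-permeant prosubstrate, compounds added after 5 h incubation. Luminescence tracked at 0, 8, 16, 24, 32 and 40 h of exposure.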

The nature of test [10]: qHTS assay to identify small molecule agonists of the hypoxia (HIF-1) signaling pathway (AID 1224846; active means well fitted activation curve with a large enough effect in the signal ratio in the repeat runs, not every such curve was filed as active; the % refers to the signal ratio). An outline of the steps: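 Hypoxia-pathway activation was scored as increased beta-lactamase from an HRE-controlled reporter in ME-180 cells; plated at 2,000 cells per well with 0.5% dialyzed FBS, they were exposed 17 hrs to compounds and then given CCF4-AM.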

SMILES strings stand for the structures. Where “and” joins values, the source holds several entries; their conditions need not be identical. Identical values can stand only once. Inconclusive results are not listed. Where a structure was tested more than once in an assay, its records may differ in their call. Calls of active or inactive are those of the source. Unless noted, the call rests on the fitted dose curve; in most records, active means well fitted curve in the direction sought with a large enough effect in the repeat runs; inconclusive means weak or mixed curves; inactive means no such curve, though single readings can be large; an effect the other way counts as inactive or inconclusive.
On the % scale 0 is the no-effect control and ±100 the full control effect.

Turning to `C/C=C/C(=O)N(CC)c1ccccc1C`, the Potency entry in test [1], in test [2], in test [3], in test [4], in [6] and in test [7] was “inactive” each time. Besides, the Potency entry in test [8] and in test [9] was “inactive” in each case. Further, the activity change, positive = activation is 9.15% (inactive) in test [5] (at 42.5 µM (top of the series)) and -2.58% (inactive) in test [5] (at 92.4 µM (top of the series)).
For the compound `CN(C)CCCN1c2ccccc2Sc2ccc(Cl)cc21`, the Potency in test [1] was 49 µM (active); in [3], 55.2 µM (active); in [4] it was 54.5 µM (active); in test [6], 43.6 µM (active) and 23.9 µM (active); in [7], 24.5 µM (active) and 23.9 µM (active); in test [9], 30.9 µM (active) and 23.9 µM (active). Besides, the values for the activity change, positive = activation in [5] (at 42.5 µM (top of the series)) and in test [5] (at 92.4 µM (top of the series)) were -35.5% (inactive) and -80.4% (inactive), respectively. Further, the Potency result in test [8] is “inactive”.
Regarding `CCCCCCCC/C=C\CCCCCCCC(=O)O`, the Potency entry in test [1], in [2], in [3], in test [6], in test [7] and in test [8] was “inactive” throughout. The Potency entry in test [9] was “inactive”.
Consider `CC(C)[N+](C)(CCOC(=O)C1c2ccccc2Oc2ccccc21)C(C)C`, for which the Potency result in [1], in [2], in [3], in test [7], in test [8] and in test [9] was “inactive” throughout.
In the case of `NC[C@H](O)c1ccc(O)c(O)c1`, the Potency entry in test [1], in [3], in test [7], in test [8] and in test [9] was “inactive” each time.
On to `O=C(O)COCCN1CCN(C(c2ccccc2)c2ccc(Cl)cc2)CC1` (stereo not drawn), for which the Potency result in [1], in [3], in test [6], in [7], in test [8] and in test [9] was “inactive” throughout.
Turning to `C[C@]12CC[C@@H]3c4ccc(O)cc4CC[C@H]3[C@@H]1CC[C@@H]2O`, the Potency result in test [1], in test [2], in [3], in test [6], in [8] and in test [9] was “inactive” in each case. The Potency in [4] was 27.3 µM (active) and 34.4 µM (active); in test [7], 17.3 µM (active) and 21.9 µM (active). Moreover, the activity change, positive = activation in test [5] (at 92.4 µM (top of the series)) is -53.8% (inactive) and -42.2% (inactive).
For the compound `COc1ccc(C(=O)c2ccccc2O)c(O)c1`, the Potency result in [1], in test [2], in [4], in [6], in [7] and in test [8] was “inactive” in each case. Besides, the Potency result in [9] was “inactive”. Moreover, the compound was called inactive in [10]. Further, the activity change, positive = activation in test [5] (at 42.5 µM (top of the series)) is -1.96% (inactive); in test [5] (at 92.4 µM (top of the series)), -27.1% (inactive).
For the compound `C[C@]12CC[C@@H]3c4ccc(O)cc4CC[C@H]3[C@@H]1CC[C@H]2O`, the Potency entry in [1], in test [2], in [3], in test [8] and in test [9] was “inactive” each time. Further, the Potency in [4] was 15.6 µM (active) and 27.3 µM (active); in test [7], 5.59 µM (active) and 13.8 µM (active). Besides, the activity change, positive = activation in [5] (at 92.4 µM (top of the series)) is -38.5% (inactive) and -39.7% (inactive).
With `C[N+](C)(C)CCO`, the Potency result in test [1], in test [2], in test [3], in test [7], in test [8] and in [9] was “inactive” in each case.
On to `CN(C)/N=N/c1nc[nH]c1C(N)=O`, for which the Potency entry in [1], in test [2], in test [3], in [6], in test [7] and in test [8] was “inactive” in each case. The Potency result in test [9] is “inactive”. Further, the Potency in test [4] was 69.6 µM (active). Besides, the activity change, positive = activation in [5] (at 42.5 µM (top of the series)) was -23.2% (inactive); in [5] (at 92.4 µM (top of the series)), -35.6% (inactive).
For the compound `COc1ccc(-c2coc3cc(O)cc(O)c3c2=O)cc1`, the Potency entry in test [1], in test [2], in test [6], in test [8] and in test [9] was “inactive” throughout. For the same compound, the Potency is 36 µM (active) in test [3]; 44 µM (active) and 49 µM (active) in test [7].
For the compound `Nc1cc(Cl)c(N)c(Cl)c1`, the Potency result in test [1], in test [3], in test [6], in test [7], in test [8] and in [9] was “inactive” in each case. In test [10], the result was inactive.
Take `CN(Cc1cnc2nc(N)nc(N)c2n1)c1ccc(C(=O)N[C@@H](CCC(=O)O)C(=O)O)cc1`: the Potency result in [1], in test [6], in [8] and in [9] was “inactive” throughout. Also, the Potency in test [3] was 636 nM (active) and 1.1 µM (active); in test [7], 110 nM (active) and 67.4 nM (active).
Consider `CCc1cccc2c3c([nH]c12)C(CC)(CC(=O)O)OCC3` (stereo not drawn), for which the Potency result in test [1], in [2], in test [3], in test [7], in test [8] and in test [9] was “inactive” in each case.
As to `O=C(CCCN1CCC(O)(c2ccc(Cl)cc2)CC1)c1ccc(F)cc1`, the Potency entry in test [1], in [2], in test [3] and in test [8] was “inactive” in each case. The Potency in test [7] was 17.4 µM (active) and 8.49 µM (active); in test [9], 54.9 µM (active) and inactive.
Regarding `C=C[C@H]1CN2CC[C@H]1C[C@H]2[C@H](O)c1ccnc2ccc(OC)cc12`, the Potency entry in test [1], in [2], in [3], in test [7], in test [8] and in test [9] was “inactive” each time.
Turning to `c1ccc2c(c1)ccc1cc3c(ccc4ccccc43)cc12`, the Potency entry in test [1], in test [3], in test [6], in [7], in test [8] and in test [9] was “inactive” each time. Further, the call in test [10] was inactive.
Turning to `C=C[C@@]1(C)CC(=O)[C@]2(O)[C@@]3(C)[C@@H](O)CCC(C)(C)[C@@H]3[C@H](O)[C@H](OC(C)=O)[C@@]2(C)O1`, the Potency in test [1] was 38.9 µM (active). Besides, the Potency entry in test [2], in [3], in [7], in test [8] and in test [9] was “inactive” throughout. For the same compound, in [10], the outcome was inactive.
As to `C1CN(SSN2CCOCC2)CCO1`, the Potency in test [1] is 54.4 µM (active); in test [4], 60.5 µM (active) and 61.1 µM (active). Also, the compound was classed as inactive in [10]. Also, the Potency result in test [3], in test [6], in [7], in [8] and in test [9] was “inactive” in each case. Further, the activity change, positive = activation in test [5] (at 92.4 µM (top of the series)) is -55.6% (inactive) and -54.1% (inactive).
Consider `Cc1cccc(Nc2ccccc2C(=O)O)c1C`, for which the Potency result in [1], in test [2], in test [3], in test [6], in test [7] and in [8] was “inactive” each time. Besides, in [9], the Potency result was “inactive”.
For the compound `CC(C)(Oc1ccc(Cl)cc1)C(=O)O`, the Potency entry in test [1], in test [2], in [3], in [7], in test [8] and in [9] was “inactive” in each case.
With `Oc1ccc(C(c2ccc(O)cc2)C(Cl)(Cl)Cl)cc1`, the Potency entry in test [1], in test [2], in test [8] and in test [9] was “inactive” each time. Moreover, the call in [10] was inactive.
Turning to `C=C[C@H]1CN2CC[C@H]1C[C@@H]2[C@@H](O)c1ccnc2ccc(OC)cc12`, the Potency result in test [1], in test [2], in test [3], in [6], in test [8] and in test [9] was “inactive” each time. Moreover, the Potency in test [7] was 48.2 µM (active).
Take `CNC[C@H](O)c1ccc(O)c(O)c1`: the Potency entry in test [1], in test [3], in test [4], in test [7], in test [8] and in test [9] was “inactive” each time. In addition, the values for the activity change, positive = activation in [5] (at 19 µM (top of the series)) and in [5] (at 92.4 µM (top of the series)) were 16.5% (inactive) and -7.74% (inactive), respectively.
In the case of `c1ccc2cc3ccccc3cc2c1`, the Potency entry in [1], in test [3], in test [4], in test [6], in [7] and in [8] was “inactive” in each case. Also, the Potency result in test [9] is “inactive”. Also, the compound was classed as inactive in [10]. In test [5] (at 92.4 µM (top of the series)), the activity change, positive = activation was 6.4% (inactive) and 19.8% (active).
`Nc1ccc(O)c(N)c1`: the Potency result in test [1], in test [4], in [6], in test [7], in [8] and in [9] was “inactive” throughout. For the same compound, the compound was classed as inactive in [10]. The Potency in test [3] was 56.3 µM (active) and 50.5 µM (active). In [5] (at 92.4 µM (top of the series)), the activity change, positive = activation was -9.18% (inactive) and -12% (inactive).

These data come from PubChem BioAssay (Tox21).
